In PubChem BioAssay (Tox21):
Results filed as inconclusive are left out. Active and inactive are the calls of the source. Unless noted, the call rests on the fitted dose curve; in most records, active means well fitted curve in the direction sought with a large enough effect in the repeat runs; inconclusive means weak or mixed curves; inactive means no such curve, though single readings can be large; an effect the other way counts as inactive or inconclusive.

Tests used:
[1] = qHTS assay to identify small molecule agonists of the estrogen receptor alpha (ER-alpha) signaling pathway in the presence of an antagonist - cell viability counter screen (AID 1259386);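 further: series mostly up to about 92 µM; cells exposed to compounds for 22 h at 37 °C before the viability read; nearly all actives have a fitted effect of over 30% in size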
Summary of the method: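 Fluorescent CellTiter-Fluor viability signal from VM7Luc4E2 cells, with the reagent added during the final hour of a 22hr compound exposure at 37C in the presence of 10.0nM ICI-182,780.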

[2] = target: Progesterone receptor (Homo sapiens) (UniProt P06401); test: qHTS assay to identify small molecule agonists of the progesterone receptor (PR) signaling pathway (AID 1346784; calls by dose curve; further: nearly all actives have a fitted effect of over 30% in size)
Progesterone receptor (Homo sapiens), sequence (P06401 whole entry, looked up): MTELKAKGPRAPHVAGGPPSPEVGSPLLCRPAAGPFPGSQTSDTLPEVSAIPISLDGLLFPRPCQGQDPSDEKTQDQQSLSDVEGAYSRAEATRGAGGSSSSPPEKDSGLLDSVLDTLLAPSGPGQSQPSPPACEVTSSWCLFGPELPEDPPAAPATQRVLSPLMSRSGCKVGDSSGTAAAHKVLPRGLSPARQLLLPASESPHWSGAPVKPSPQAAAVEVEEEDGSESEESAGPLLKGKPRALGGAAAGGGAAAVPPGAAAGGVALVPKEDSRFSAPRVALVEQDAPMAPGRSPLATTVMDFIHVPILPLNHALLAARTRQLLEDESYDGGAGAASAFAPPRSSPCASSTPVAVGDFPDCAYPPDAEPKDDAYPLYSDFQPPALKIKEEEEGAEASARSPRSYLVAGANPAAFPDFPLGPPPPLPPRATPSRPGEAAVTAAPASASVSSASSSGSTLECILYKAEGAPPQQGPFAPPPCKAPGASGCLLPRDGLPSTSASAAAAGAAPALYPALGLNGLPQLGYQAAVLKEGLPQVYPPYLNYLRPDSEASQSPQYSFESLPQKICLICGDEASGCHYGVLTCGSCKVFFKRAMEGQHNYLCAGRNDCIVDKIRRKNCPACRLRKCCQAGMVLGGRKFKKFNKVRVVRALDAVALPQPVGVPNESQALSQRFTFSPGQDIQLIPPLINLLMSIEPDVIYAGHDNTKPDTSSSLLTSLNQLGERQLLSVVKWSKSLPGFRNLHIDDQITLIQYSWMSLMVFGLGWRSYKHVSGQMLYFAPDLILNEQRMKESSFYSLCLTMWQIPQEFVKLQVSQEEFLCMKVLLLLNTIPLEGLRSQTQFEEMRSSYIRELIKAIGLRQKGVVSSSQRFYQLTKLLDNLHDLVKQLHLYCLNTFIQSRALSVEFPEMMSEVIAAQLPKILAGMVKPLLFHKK
Summary of the method: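 PR-UAS-bla HEK 293T cells carrying a UAS-driven beta-lactamase reporter were seeded in medium with 2% charcoal-stripped FBS, preincubated 6 hr at 37C, then exposed to compounds in DMSO for 16 hr; agonism was read by LiveBLAzer B/G FRET fluorescence.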

[3] = target: Progesterone receptor (Homo sapiens) (UniProt P06401); test: qHTS assay to identify small molecule antagonists of the progesterone receptor (PR) signaling pathway (AID 1346795; active means well fitted inhibition curve with a large enough effect in the signal ratio in the repeat runs, not every such curve was filed as active; the % refers to the signal ratio)
Summary of the method: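 PR-UAS-bla HEK293T cells carrying a UAS-driven beta-lactamase reporter were plated in medium with 2% charcoal-stripped FBS and rested 6 hr at 37C. Compounds were added with 1 nM R5020 (final) for 16 hr, then FRET substrate loaded 2 hr at room temperature.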

[4] = qHTS assay to identify small molecule antagonists of the progesterone receptor (PR) signaling pathway - cell viability counter screen (AID 1346798); further: series mostly up to about 92 µM; nearly all actives have a fitted effect of over 50% in size
Summary of the method: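 PR-UAS-bla HEK293T cells in medium with 2% charcoal-stripped FBS were treated with compounds plus R5020 for 16 hr at 37C. Cell viability was then read by CellTiter-Glo luminescence after 30 min at room temperature in the same wells.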

[5] = qHTS assay to identify small molecule agonists of the progesterone receptor (PR) signaling pathway - cell viability counter screen (AID 1346799; calls by dose curve; further: nearly all actives have a fitted effect of over 45% in size)
Summary of the method: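 PR-UAS-bla HEK293T cells, 3,000 per well in medium with 2% charcoal-stripped FBS, were preincubated 6 hr at 37C, then exposed to compounds for 16 hr; viability was read as CellTiter-Glo luminescence after 30 min at room temperature.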

[6] = qHTS assay to identify small molecule antagonists of the TGF-beta/Smad signaling pathway - cell viability counter screen (AID 1346824); further: nearly all actives have a fitted effect of over 50% in size
Summary of the method: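 SBE-bla HEK 293T cells, incubated overnight, then compound plus 0.25 ng/mL TGF-beta1 (stock added) for 5 hr at 37 C. Viability was read in the same wells by CellTiter-Glo luminescence after 30 min at room temperature.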

[7] = qHTS assay to identify small molecule agonists of the TGF-beta/Smad signaling pathway - cell viability counter screen (AID 1346829); further: top concentration of the series differs between compounds; nearly all actives have a fitted effect of over 45% in size
Summary of the method: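 HEK 293T SBE-bla line, 5 hr compound exposure at 37 C, multiplexed CellTiter-Glo viability read by luminescence.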

[8] = qHTS assay to identify small molecule agonists of the TGF-beta/Smad signaling pathway (AID 1346859; active means well fitted activation curve with a large enough effect in the signal ratio in the repeat runs, not every such curve was filed as active; the % refers to the signal ratio; further: series mostly up to about 77 µM)
Summary of the method: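 HEK 293T cells stably carrying a beta-lactamase reporter driven by the Smad binding element were seeded overnight, exposed to DMSO-dissolved compounds for 5 hr at 37 C, 5% CO2, then loaded with FRET substrate for 2 hr at room temperature.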

[9] = Human pregnane X receptor (PXR) small molecule agonists, qHTS cell viability counter screen (AID 1346977); further: nearly all actives have a fitted effect of over 50% in size
Summary of the method: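 PXR-Luc HepG2 cells in medium with 5% charcoal-stripped FBS were pre-incubated 5hr, then exposed to compounds for 24hr at 37C. Viability was read in the same wells by CellTiter-Fluor fluorescence, reagent added after 23hr with a 1hr incubation.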

[10] = Caspase-3/7 induction in HepG2 cells by small molecules, qHTS assay (AID 1346978); further: nearly all actives have a fitted effect of over 15% in size
Summary of the method: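 Wild-type HepG2 cells, 2,000/well, settled 5 hr at 37 C and 5% CO2, then compound-treated for 17 hr; caspase-3/7 activity read by luminescent Caspase-Glo 3/7 after 30 min at room temperature.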

[11] = Caspase-3/7 induction in CHO-K1 cells by small molecules, qHTS cell viability counter screen (AID 1346979); further: nearly all actives have a fitted effect of over 35% in size
Summary of the method: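 Wild-type CHO-K1 cells were seeded at 1,500 per well, rested 5hr at 37 C, then exposed to compounds in DMSO. After 16hr, CellTiter-Fluor reagent was added and fluorescence read 1hr later as the viability measure.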

[12] = Caspase-3/7 induction in CHO-K1 cells by small molecules, qHTS assay (AID 1346980); further: nearly all actives have a fitted effect of over 15% in size
Summary of the method: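 Wild-type CHO-K1 cells exposed to compounds for 17hr at 37 C, 5% CO2. Caspase-3/7 activity then measured by Caspase-Glo 3/7 luminescence after 30min at room temperature.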

[13] = Caspase-3/7 induction in HepG2 cells by small molecules, qHTS cell viability counter screen (AID 1346981); further: series mostly up to about 92 µM; nearly all actives have a fitted effect of over 30% in size
Summary of the method: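 Counter screen for cytotoxicity: HepG2 exposed 16 hr to compounds, then CellTiter-Fluor viability signal (fluorescence, 1 hr reagent incubation).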

[14] = target: Nuclear receptor subfamily 1 group I member 2 (Homo sapiens) (UniProt O75469); test: Human pregnane X receptor (PXR) small molecule agonists, qHTS assay (AID 1346982); further: nearly all actives have a fitted effect of over 35% in size
Nuclear receptor subfamily 1 group I member 2 (Homo sapiens), sequence (O75469 whole entry, looked up): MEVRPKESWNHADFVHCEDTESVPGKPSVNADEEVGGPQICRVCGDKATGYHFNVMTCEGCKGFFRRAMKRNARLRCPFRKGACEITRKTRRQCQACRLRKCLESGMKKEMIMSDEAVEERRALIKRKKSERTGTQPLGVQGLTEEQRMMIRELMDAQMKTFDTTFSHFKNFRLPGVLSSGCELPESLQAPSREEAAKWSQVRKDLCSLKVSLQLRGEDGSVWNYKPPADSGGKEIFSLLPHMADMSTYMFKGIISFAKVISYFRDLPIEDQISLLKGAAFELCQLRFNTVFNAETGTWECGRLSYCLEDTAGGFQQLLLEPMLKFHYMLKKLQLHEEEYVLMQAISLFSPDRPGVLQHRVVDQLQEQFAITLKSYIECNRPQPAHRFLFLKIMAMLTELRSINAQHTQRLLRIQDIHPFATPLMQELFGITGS
Summary of the method: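 Luminescence (ONE-Glo, 30 min RT) after 24 hr compound exposure of PXR-Luc HepG2 cells; cells rested 5 hr post-plating in 5% charcoal-stripped FBS medium.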

[15] = target: Nuclear receptor subfamily 1 group I member 2 (Rattus norvegicus) (UniProt Q9R1A7); test: Rat pregnane X receptor (rPXR) activation by small molecules, qHTS assay (AID 1346983); settings: rPXR luciferase reporter cells, One-Glo luminescence, 24 h; stronger effect = higher value; further: nearly all actives have a fitted effect of over 20% in size
Nuclear receptor subfamily 1 group I member 2 (Rattus norvegicus), sequence (Q9R1A7 whole entry, looked up): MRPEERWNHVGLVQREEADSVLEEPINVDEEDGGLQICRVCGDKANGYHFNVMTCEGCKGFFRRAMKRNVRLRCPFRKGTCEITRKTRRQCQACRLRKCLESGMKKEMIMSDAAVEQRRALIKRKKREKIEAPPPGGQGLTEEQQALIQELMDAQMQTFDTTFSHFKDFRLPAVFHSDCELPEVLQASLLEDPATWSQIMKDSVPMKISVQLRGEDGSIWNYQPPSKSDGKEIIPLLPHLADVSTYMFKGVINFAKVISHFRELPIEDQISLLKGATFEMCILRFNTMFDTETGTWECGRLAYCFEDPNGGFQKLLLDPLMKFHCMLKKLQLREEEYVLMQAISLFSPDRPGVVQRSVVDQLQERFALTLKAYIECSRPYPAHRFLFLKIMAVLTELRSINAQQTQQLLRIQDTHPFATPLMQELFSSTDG
Summary of the method: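 Cell-based rPXR activation assay: rPXR cells, 2,000 per well, rested 5hr at 37 C, then exposed to compounds in DMSO for 24 hr at 37 C. Luciferase activity read by One-Glo luminescence after 30 min at room temperature.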

[16] = target: Nuclear receptor subfamily 1 group I member 2 (Homo sapiens) (UniProt O75469); test: CYP3A4 induction through human pregnane X receptor (PXR) by small molecules, qHTS assay (AID 1346984); further: nearly all actives have a fitted effect of over 40% in size
Summary of the method: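 DPX-2 reporter cells; 24h cpd, 37C; Luciferin-IPA 3uM final x3h; One-Glo 30 min RT; lumi read.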

[17] = target: Nuclear receptor subfamily 1 group I member 2 (Homo sapiens) (UniProt O75469); test: Human pregnane X receptor (PXR) activation by small molecules, qHTS assay (AID 1346985); further: nearly all actives have a fitted effect of over 40% in size
Summary of the method: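 DPX-2 cells (HepG2 co-transfected with a PXR response element and a CYP3A4-promoter luciferase construct) were seeded at 2,000 per well, rested 5 hr at 37C, then exposed to DMSO-dissolved compounds for 24 hr. Activation was read as luciferase luminescence.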

[18] = target: Acetylcholinesterase (Homo sapiens) (UniProt P22303); test: Acetylcholinesterase (AChE) small molecule antagonists: colormetric cell-based qHTS assay (AID 1347395; calls by dose curve; further: nearly all actives have a fitted effect of over 30% in size)
Acetylcholinesterase (Homo sapiens), sequence (P22303 whole entry, looked up): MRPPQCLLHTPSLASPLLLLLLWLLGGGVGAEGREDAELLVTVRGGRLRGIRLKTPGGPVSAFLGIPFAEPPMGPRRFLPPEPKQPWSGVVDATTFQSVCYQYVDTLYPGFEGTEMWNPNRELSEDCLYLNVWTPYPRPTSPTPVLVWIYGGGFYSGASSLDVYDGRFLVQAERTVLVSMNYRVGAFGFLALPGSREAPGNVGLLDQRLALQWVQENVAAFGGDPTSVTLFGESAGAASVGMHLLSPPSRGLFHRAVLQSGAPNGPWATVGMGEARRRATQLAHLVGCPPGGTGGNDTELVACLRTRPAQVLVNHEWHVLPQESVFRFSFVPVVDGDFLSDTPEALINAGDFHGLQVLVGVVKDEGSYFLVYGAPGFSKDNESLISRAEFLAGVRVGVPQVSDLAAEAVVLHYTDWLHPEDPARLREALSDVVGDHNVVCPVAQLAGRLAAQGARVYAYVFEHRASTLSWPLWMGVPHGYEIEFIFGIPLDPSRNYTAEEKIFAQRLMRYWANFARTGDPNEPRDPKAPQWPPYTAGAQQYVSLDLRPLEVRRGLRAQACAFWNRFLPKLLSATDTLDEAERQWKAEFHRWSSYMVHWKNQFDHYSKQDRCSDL
Summary of the method: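 SH-SY5Y cells, plated overnight at 37 C, were exposed to compounds for 30 min at 37 C and 5% CO2. Acetylthiocholine plus DTNB was then added, and thiocholine from endogenous AChE was quantified colorimetrically after 90 min at 37 C.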

[19] = target: Thyrotropin-releasing hormone receptor (Homo sapiens) (UniProt P34981); test: qHTS assay to identify small molecule antagonists of the thyrotropin-releasing hormone receptor (TRHR) signaling pathway (AID 1346877; active means well fitted inhibition curve with a large enough effect in the repeat runs, not every such curve was filed as active; further: series mostly up to about 51 µM)
Thyrotropin-releasing hormone receptor (Homo sapiens), sequence (P34981 whole entry, looked up): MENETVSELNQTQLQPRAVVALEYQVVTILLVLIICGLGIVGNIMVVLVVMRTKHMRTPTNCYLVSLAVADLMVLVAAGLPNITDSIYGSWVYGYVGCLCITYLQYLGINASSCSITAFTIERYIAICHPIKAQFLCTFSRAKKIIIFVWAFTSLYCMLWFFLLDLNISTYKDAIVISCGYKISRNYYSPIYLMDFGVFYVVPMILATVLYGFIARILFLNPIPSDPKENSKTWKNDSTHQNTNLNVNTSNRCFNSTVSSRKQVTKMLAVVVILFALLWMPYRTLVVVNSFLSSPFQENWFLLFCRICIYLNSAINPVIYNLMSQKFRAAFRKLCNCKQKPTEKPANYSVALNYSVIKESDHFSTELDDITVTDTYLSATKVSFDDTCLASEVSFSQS
Summary of the method: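 In this cell-based calcium flux format, HEK293 cells expressing TRHR received test compound for 5 min before the agonist TRH (1 nM final). Dye loading lasted 2 h at 37 °C.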

[20] = target: Thyrotropin-releasing hormone receptor (Homo sapiens) (UniProt P34981); test: qHTS assay to identify small molecule agonists of the thyrotropin-releasing hormone receptor (TRHR) signaling pathway (AID 1346891; calls by dose curve; further: series mostly up to about 58 µM)
Summary of the method: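 TRHR-expressing HEK293 cells were plated 18 h at 37 °C/5% CO2, loaded with calcium dye 2 h at 37 °C, then given compound in DMSO; fluorescence was read kinetically for 3 min at 1 s intervals.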
On the % scale 0 is the no-effect control and ±100 the full control effect.

COc1cccc([C@@]2(O)CCCC[C@@H]2CN(C)C)c1
inactive: Potency [1] | Potency [2] | Potency [3] | Potency [4] | Potency [5] | outcome [6] | Potency [7] | outcome [8] | Potency [9] | outcome [10] | Potency [11] | outcome [12] | Potency [13] | Potency [14] | max activation [15] -2.97% | Potency [16] | Potency [17] | Potency [18]

CC(=O)OCC1=C(C(=O)O)N2C(=O)[C@@H](N)[C@H]2SC1
inactive: activity change, negative = cytotoxicity [1] -2.84% [at 19 µM] | activation [2] 0.683% [at 19 µM] | activity change, negative = inhibition [3] 0.73% [at 18.9 µM] | activity change, negative = cytotoxicity [4] 2.66% [at 18.9 µM] | activity change, negative = cytotoxicity [5] 3.69% [at 19 µM] | viability change, negative = cytotoxic [6] -0.755% [at 15.8 µM] | activity change, negative = cytotoxicity [7] -0.572% [at 15.8 µM] | activation [8] -1.32% [at 15.8 µM] | caspase activation [10] 0.281% [at 19 µM] | caspase-3/7 activation [12] 0.439% [at 19 µM] | activity change, negative = cytotoxicity [13] -1.33% [at 19 µM] | activation [14] -3.67% [at 19 µM] | max activation [15] 4.87% | Potency [16] | Potency [17] | activity, negative = inhibition [18] 1.78% [at 23.6 µM]

C=C(C)[C@H]1CN[C@H](C(=O)O)[C@H]1CC(=O)O
inactive: Potency [1] | Potency [2] | Potency [3] | Potency [4] | Potency [5] | outcome [6] | Potency [7] | outcome [8] | Potency [19] | outcome [20] | outcome [10] | Potency [11] | Potency [13] | max activation [15] -1.12% | Potency [16] | Potency [17]

C=CC=O
inactive: Potency [1] | Potency [2] | Potency [3] | Potency [4] | Potency [5] | outcome [6] | outcome [8] | Potency [19] | outcome [20] | Potency [9] | outcome [10] | outcome [12] | Potency [13] | Potency [14] | Potency [18]

O=C1CCCCC1Cl (stereo unspecified)
inactive: Potency [1] | Potency [2] | Potency [3] | Potency [4] | Potency [5] | outcome [6] | Potency [7] | outcome [8] | Potency [9] | outcome [10] | Potency [11] | outcome [12] | Potency [13] | Potency [14] | Potency [18]

O=C(Cl)CCl
inactive: Potency [1] | Potency [2] | Potency [3] | Potency [4] | Potency [5] | outcome [6] | Potency [7] | outcome [8] | Potency [19] | outcome [20] | outcome [10] | Potency [11] | outcome [12] | Potency [13] | Potency [14] | Potency [18]

CCC(CC)(CNC(=O)CCCO)c1cccc(OC)c1
inactive: Potency [1] | Potency [2] | Potency [3] | Potency [4] | Potency [5] | outcome [6] | Potency [7] | outcome [8] | Potency [19] | outcome [20] | outcome [10] | Potency [11] | outcome [12] | Potency [13] | Potency [18]

CCNc1nc(NCC)nc(SC)n1
inactive: Potency [1] | Potency [2] | Potency [3] | Potency [4] | Potency [5] | outcome [6] | outcome [8] | Potency [19] | outcome [20] | Potency [9] | outcome [10] | Potency [11] | outcome [12] | Potency [13] | Potency [18]
